Whole data set: some 33,000 sequences, median “e-score” near -0.05, cut for the highest 2% near 0.38. This is one part of a sample in which the highest values are shown more often than they occur.

Consider 109 sequences from article PMC10668032, “Altered binding affinity of SIX1-Q177R correlates with enhanced WNT5A and WNT pathway effector expression in Wilms tumor”.

The experiment deals with T1, SIX1-Q177R homeodomain (human, UniProt Q15475 108-198, Q177R).
T1 sequence: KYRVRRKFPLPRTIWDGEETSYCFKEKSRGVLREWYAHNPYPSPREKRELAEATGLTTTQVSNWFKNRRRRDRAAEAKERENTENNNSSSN
Description: universal protein binding microarray; Universal all-10-mer PBM (8x60K, AMADID 030236), 300 nM GST-tagged protein, Alexa Fluor 488 anti-GST; buffer, salt, pH and temperature not stated (as in Berger); high values mean tight binding. The conditions noted are these: protein: ivt; tags: N-terminal GST; dsDNA, one strand shown. The method, boiled down: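 After in vitro transcription/translation, GST-tagged homeodomains were quantified against a recombinant GST standard curve by anti-GST western blot. They were then placed in duplicate at 300 nM final concentration on universal 'all 10-mer' protein binding microarrays of 8×60K format.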
For the sequence ACCTATAA, the binding signal came to 0.177 ± 0.008 E-score. Regarding AACGAGTG, the binding signal stood at 0.189 ± 0.0329 E-score. The result for CGGAGTAA reads 0.266 ± 0.0379 E-score. In the case of CACACCTC, the binding signal turned out to be 0.403 ± 0.00914 E-score. GCCCACAC: the binding signal is 0.255 ± 0.0252 E-score. With CTATTTAC, the binding signal stood at 0.1742 ± 0.000191 E-score. In the case of AGACACCC, the binding signal stood at 0.469 ± 0.00936 E-score. Turning to ACTCCAAG, the binding signal amounted to 0.2 ± 0.00662 E-score. With TATTCTAA, the binding signal was found to be 0.213 ± 0.0183 E-score. For CTGGGTAC, the binding signal is 0.278 ± 0.0111 E-score. The result for CTGGTATC reads 0.274 ± 0.0156 E-score; that for AGGTATCA, 0.324 ± 0.0386 E-score.

With AGCACACG, the binding signal was 0.257 ± 0.015 E-score. The result for AATGACCC reads 0.181 ± 0.0204 E-score; that for CGACACCC, 0.488 ± 0.01 E-score.

Turning to CACACATG, the binding signal was found to be 0.165 ± 0.0245 E-score. With AATACACT, the binding signal worked out at 0.327 ± 0.0629 E-score. In the case of TACTGATA, the binding signal was determined as 0.192 ± 0.0304 E-score.

Regarding GACCTCAC, the binding signal stood at 0.161 ± 0.0365 E-score. The value for AACGCCGT was 0.159 ± 0.0311 E-score. For the sequence ACACACTG, the binding signal came out at 0.248 ± 0.0191 E-score. As for ACCCGACC, the binding signal came to 0.223 ± 0.0107 E-score. For the sequence CACCTCCC, the binding signal worked out at 0.256 ± 0.00611 E-score.

With CACTTGTC, the binding signal is 0.161 ± 0.0236 E-score.

Regarding CCAGTGTA, the binding signal came out at 0.43 ± 0.0046 E-score. As for AGGGTATA, the binding signal is 0.199 ± 0.0079 E-score. For the sequence CCGACACC, the binding signal was 0.488 ± 0.0101 E-score.

Consider TACCCCCA, for which the binding signal turned out to be 0.304 ± 0.00484 E-score. In the case of AGATACCA, the binding signal was 0.192 ± 0.0243 E-score. Regarding CACACGTC, the binding signal is 0.221 ± 0.00539 E-score. On to CCCCGGAG, for which the binding signal came out at 0.261 ± 0.00517 E-score.

Turning to AGTGTACG, the binding signal was determined as 0.407 ± 0.00139 E-score. In the case of GGGTAGGA, the binding signal turned out to be 0.213 ± 0.0147 E-score. Regarding ACCCCACC, the binding signal was found to be 0.327 ± 0.05 E-score.

For the sequence GCGGGTTA, the binding signal was 0.21 ± 0.00486 E-score. As for ACACGCCC, the binding signal is 0.4216 ± 0.00148 E-score.

On to CCCCCATA, for which the binding signal amounted to 0.192 ± 0.0334 E-score. As to GTGTCTTA, the binding signal was determined as 0.3629 ± 0.00242 E-score.

In the case of GTATCAAA, the binding signal is 0.159 ± 0.0425 E-score.

CACGGTAC: the binding signal was 0.186 ± 0.0635 E-score. As for ACACTGTC, the binding signal was 0.336 ± 0.0232 E-score. The result for GATGACCC reads 0.211 ± 0.0466 E-score; that for CTCGGATA, 0.188 ± 0.0289 E-score. With GTTCAGAA, the binding signal is 0.18 ± 0.0199 E-score. As for ACGATGGG, the binding signal turned out to be 0.151 ± 0.0168 E-score. In the case of CACCCGGC, the binding signal amounted to 0.36 ± 0.0229 E-score.

Regarding AGGGTGTC, the binding signal came out at 0.4879 ± 0.00164 E-score.

As to GAGGACAC, the binding signal is 0.401 ± 0.00566 E-score. The value for CACCCGAG was 0.297 ± 0.0235 E-score. The value for CCCCCGAA was 0.238 ± 0.0222 E-score; that for CACTATAA was 0.253 ± 0.0572 E-score. As for CACACTTA, the binding signal was determined as 0.204 ± 0.00443 E-score. For the sequence AGTGTGAG, the binding signal is 0.208 ± 0.00245 E-score. Take GATAACCC: the binding signal stood at 0.19 ± 0.0215 E-score. For ACCGCGAA, the binding signal was 0.1607 ± 0.000856 E-score.

As for ACCTGGTG, the binding signal turned out to be 0.322 ± 0.00697 E-score. For AACACTCT, the binding signal came out at 0.35 ± 0.036 E-score. Consider GTGTGTCA, for which the binding signal came out at 0.369 ± 0.0056 E-score.

On to ATACACTG, for which the binding signal turned out to be 0.392 ± 0.00512 E-score.

Turning to ATCAGACA, the binding signal turned out to be 0.204 ± 0.00355 E-score.

For ACACTTTA, the binding signal stood at 0.343 ± 0.037 E-score. As to ATTACACC, the binding signal turned out to be 0.479 ± 0.0126 E-score.

As to ACTGATAC, the binding signal was 0.295 ± 0.00533 E-score.

As to ACACAGGG, the binding signal was 0.158 ± 0.0633 E-score. With AAGAACAC, the binding signal came to 0.423 ± 0.0082 E-score.

Take AAGTGTTG: the binding signal was 0.289 ± 0.02 E-score. Consider CGGGTACC, for which the binding signal worked out at 0.16 ± 0.0136 E-score. Turning to TACACGCA, the binding signal turned out to be 0.406 ± 0.0157 E-score. GAGTGTGA: the binding signal worked out at 0.29 ± 0.0218 E-score. Consider CACCTGTA, for which the binding signal came to 0.232 ± 0.0126 E-score. Turning to GGACACTA, the binding signal came to 0.358 ± 0.00739 E-score. Consider ATACACCG, for which the binding signal was 0.472 ± 0.00491 E-score. As to CCCTGCAG, the binding signal stood at 0.185 ± 0.0216 E-score.

In the case of CACTCCTG, the binding signal was 0.335 ± 0.0105 E-score. The result for AACACTTC reads 0.326 ± 0.0413 E-score; that for CGGACACA, 0.226 ± 0.0432 E-score.

Turning to ACCCTCGG, the binding signal stood at 0.2 ± 0.0194 E-score. Take AGTGTAGG: the binding signal is 0.411 ± 0.00742 E-score. Turning to TGGTGTAA, the binding signal was 0.486 ± 0.00978 E-score.

As to ACCCCCCT, the binding signal worked out at 0.302 ± 0.0219 E-score.

In the case of GACTCCGA, the binding signal was found to be 0.198 ± 0.0344 E-score.

For GTGTATGA, the binding signal was 0.412 ± 0.0071 E-score.

In the case of ACACGCGA, the binding signal came to 0.369 ± 0.00701 E-score. The result for GGTGCTAC reads 0.183 ± 0.00715 E-score. The value for ATTCTACA was 0.181 ± 0.0191 E-score. As for ACCCTTCC, the binding signal is 0.161 ± 0.0416 E-score.

For ACTTACTC, the binding signal worked out at 0.179 ± 0.00345 E-score. CACTGGGG: the binding signal was determined as 0.287 ± 0.0142 E-score. In the case of CACCGCGA, the binding signal was 0.238 ± 0.0133 E-score. Regarding GTGTTAAA, the binding signal was 0.403 ± 0.0279 E-score. The value for TGGGGTAA was 0.26 ± 0.0142 E-score; that for AGCACCCC was 0.295 ± 0.0259 E-score; that for CTATACAC was 0.379 ± 0.0172 E-score. Consider CACCCTGA, for which the binding signal is 0.339 ± 0.0238 E-score.

As to ACACACCA, the binding signal turned out to be 0.415 ± 0.0235 E-score. As for AGGGATAC, the binding signal amounted to 0.165 ± 0.0372 E-score.

With GCACCCAC, the binding signal was found to be 0.194 ± 0.0207 E-score. On to ACGTGCTC, for which the binding signal was 0.215 ± 0.0224 E-score.

Consider ACCGAATA, for which the binding signal is 0.155 ± 0.00809 E-score. The result for GTGTGTAA reads 0.337 ± 0.0168 E-score. For the sequence ATTGTGTA, the binding signal came to 0.151 ± 0.0397 E-score. With CCCCCGGG, the binding signal was determined as 0.195 ± 0.00105 E-score. Regarding TATACCCA, the binding signal is 0.192 ± 0.0317 E-score. As to TAACGCCA, the binding signal came to 0.16 ± 0.00152 E-score.

On to GCCGTGTA, for which the binding signal worked out at 0.419 ± 0.00774 E-score. The value for ACCCCTCT was 0.304 ± 0.0038 E-score. With GATCCCAC, the binding signal is 0.24 ± 0.0253 E-score. For the sequence GACACAAC, the binding signal stood at 0.207 ± 0.0332 E-score. As to GAGTGCTA, the binding signal was found to be 0.152 ± 0.00664 E-score.
